Only some compounds are listed: those with a hit (about 3.9% of all), similar ones and a draw of the others.
PLK1 PBD block – qHTS for Inhibitors of PLK1-PDB (polo-like kinase 1 - polo-box domain): Primary Screen; Plk1 PBD binding of FITC phosphopeptide, fluorescence polarization; Potency, µM, for the others: max response, negative = inhibition, most hits filed as inhibitors; 2.8% of 360,000 active; note: series mostly up to about 57 µM; % is set by controls: 0 for no effect and ±100 for the full control effect; nearly all actives have a fitted effect of over 65% in size
Target sequence (P53350 whole entry, looked up, the tested form may be a part): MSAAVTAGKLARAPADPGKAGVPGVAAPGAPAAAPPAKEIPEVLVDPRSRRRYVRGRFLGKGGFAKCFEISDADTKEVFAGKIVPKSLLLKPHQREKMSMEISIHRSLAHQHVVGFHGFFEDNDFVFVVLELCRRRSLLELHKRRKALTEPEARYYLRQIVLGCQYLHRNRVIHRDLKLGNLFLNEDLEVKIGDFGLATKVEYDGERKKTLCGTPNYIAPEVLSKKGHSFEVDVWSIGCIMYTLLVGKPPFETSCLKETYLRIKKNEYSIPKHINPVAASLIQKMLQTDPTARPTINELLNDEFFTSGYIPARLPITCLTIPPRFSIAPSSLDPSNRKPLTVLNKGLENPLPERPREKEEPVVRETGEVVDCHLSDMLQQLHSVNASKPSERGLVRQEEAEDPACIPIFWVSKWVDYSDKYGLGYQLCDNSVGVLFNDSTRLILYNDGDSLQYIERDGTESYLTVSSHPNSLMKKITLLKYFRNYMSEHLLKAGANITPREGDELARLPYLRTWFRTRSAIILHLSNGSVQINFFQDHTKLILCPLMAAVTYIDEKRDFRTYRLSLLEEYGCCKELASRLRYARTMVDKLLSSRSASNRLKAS
BRCA1 expr act – qHTS Assay to Identify Small Molecule Activators of BRCA1 Expression. MCF7-BRCA1-FFLuc reporter, luminescence, 48 h; response scale: scaled: vehicle 0%, 10 µM genistein 100%. Potency, µM (series often up to 46.1 µM), without a hit: top-dose activation, actives largely listed as activators. 1.1% of 380,000 active. AID 624202, 2012; note: nearly all actives have a fitted effect of over 80% in size
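MCF7-BRCA1-FFLuc, 2000 cells/well; 2 h attach, 37 °C/5% CO2; compound 48 h; luciferase substrate 15 min; luminescence end-point. Norm. to genistein 10 microM max activation and DMSO; concentration-response curves fitted.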
VDR inhibitor – Inhibitors of the vitamin D receptor (VDR): qHTS | Vitamin D3 receptor (Homo sapiens), P11473 | Potency, µM, without a hit: max response, negative = inhibition, hits mostly inhibitors | VDR-SRC2-3 peptide fluorescence polarization, 2 h | AID 504847, 2011 | 0.93% of 400,000 active; note: % is set by controls: 0 for no effect and ±100 for the full control effect
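Measured by FP: displacement of SRC2-3 coactivator peptide from VDR by library compounds, following a two-hour ambient incubation.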
Tb PFK inh-1 – qHTS Assay to Find Inhibitors of T. brucei phosphofructokinase. T. brucei PFK, ADP-Glo luminescence. Potency, µM (doses to about 57.5 µM), inactives show at the highest dose activity, negative = inhibition, hits mostly inhibitors. 0.17% of 330,000 active. AID 485367, 2010;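 note: 0% = uninhibited 1x PFK enzyme wells and -100% = no-enzyme wells; nearly all actives have a fitted effect of over 60% in size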
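In TEA buffer at pH 8.0 with 5 mM MgCl2, enzyme (1.25 nM) converted F6P (0.5 mM) and ATP (0.1 mM) for 45 min at room temperature. ADP product was read by luciferase luminescence.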
TbPFK ATP – Tb PFK orthogonal confirmatory assay using ATP depletion (Kinase-Glo Plus) as an alternative measure of Tb PFK activity: Hit Validation; shares compounds with Tb PFK inh-1; Potency, µM (doses to about 57.5 µM), for inactives: at the top dose inhibition; Tb PFK enzyme, ATP depletion, Kinase-Glo Plus luminescence; 47% of 1,100 active; calls by dose curve; note: nearly all actives have a fitted effect of over 60% in size
Tb PFK inh-2 – Inhibitors of T. brucei phosphofructokinase: Hit Validation. 41% of 1,100 active. purified T. brucei PFK, ADP-Glo luminescence, 45 min. shares compounds with Tb PFK inh-1. Potency, µM (series often up to 57.5 µM), without a hit: top-dose activity change, negative = inhibition, actives largely listed as inhibitors;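 note: plate controls were full PFK enzyme control for no effect and no enzyme control for full effect; nearly all actives have a fitted effect of over 60% in size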
* hit, by the source's call; ? = inconclusive; / = no result given; ! = a repeat was not active. Unless noted, calls come from the whole dose curve; as a rule, active = well fitted curve in the direction sought with a large enough effect; inconclusive = small, poorly fitted or top-dose-only effect, or another doubt; inactive = no such curve, though single readings can be large; an effect the other way counts as inactive or inconclusive. Potency is the fitted concentration of half-maximal effect.

SMILES | PLK1 PBD block | BRCA1 expr act | VDR inhibitor | Tb PFK inh-1 | TbPFK ATP | Tb PFK inh-2
NC(=O)c1cccn1Cc1cccc(Cl)c1 | -5.4% | -16.1% | 11.8% | ? | ? | ?
O=c1ccnc(NCCc2ccccc2)[nH]1 | 3.2% | -19.5% | 9.8% | 9.53µM* | 21.3µM* | 26.9µM*
Cc1ccc(NC(=O)CN2C(=O)N/C(=C/c3cccn3-c3ccc(C(=O)O)cc3)C2=O)cc1 | 10.6µM* | ? | -9.1% | ? | 1.69µM* | ?
C=CCNc1nc(C(=O)OCC(=O)c2ccccc2)cs1 | 0.0% | ? | 24.1% | 8.49µM* | 7.1% | -7.5%
CCOC(=O)C1CCN(/C=C2/C(=O)NC(=O)N(c3ccc(OCC)cc3)C2=O)CC1 | -13.1% | 0.0% | 3.3% | 4.8% | / | /
CCOC(=O)c1cc(C)n(CCc2cnc[nH]2)c1C | -11.3% | 34.1% | -11.2% | 3.6% | / | /
COc1ccccc1C(=O)Nc1ccc2c(c1)C(=O)NC2=O | -13.1% | -17.4% | 3.9% | 23.9µM* | 19µM* | ?
Oc1cc(-n2cccn2)c(O)cc1-n1cccn1 | ? | -19.7% | 5.6% | 19µM* | ? | ?
Cc1cc(-n2c(/C=C/c3ccc(Br)s3)nc3ccccc3c2=O)ccc1Br | / | / | 3.4% | / | / | /
COc1cc(Br)c(Br)cc1N | -1.1% | -13.7% | -2.3% | ? | 21.3µM* | ?
Cc1ccc(NC(=O)Nc2ccc(S(N)(=O)=O)cc2)cc1 | -6.7% | ? | -12.3% | 21.3µM* | 13.5µM* | ?
COc1cc(/C=C/c2ccc3cccc([N+](=O)[O-])c3n2)ccc1OCC(=O)O | -11.4% | 15.6% | 3.7% | ? | -23.9% | 25.6%
O=C(Nc1ncc(Cc2cccc(Cl)c2)s1)C1CCCO1 (centres undefined) | -18.9% | ? | -1.6% | ? | 16.9µM* | ?
O=C(Cc1ccc(Cl)cc1)Nc1ccc(S(=O)(=O)Nc2ncccn2)cc1 | -9.7% | 2.6% | -18.9% | 21.3µM* | 10.7µM* | 19µM*
CC(=O)Nc1ccc(SCC(=O)c2ccc(Br)s2)cc1 | 4.74µM* | 98.4% | ? | 23.9µM* | ? | -24.3%
CN(C(=O)Cc1ccccc1)[C@H](CN1CCCC1)c1ccccc1 | / | / | -0.5% | / | / | /
COCCn1c(C)cc(C(=O)COC(=O)c2cc3c(s2)CCC3)c1C | ? | -5.3% | -0.3% | ? | ? | -25.3%
O=C(Cc1ccc(Br)cc1)Nc1ccc(S(=O)(=O)Nc2ncccn2)cc1 | -14.6% | 1.6% | -22.9% | 23.9µM* | 21.3µM* | 21.3µM*
CC(=O)OC1CC(OC(C)=O)[C@]2(C)C(CC(OC(C)=O)[C@]3(C)C2CC[C@@]2(C)C(c4ccoc4)C(=O)C4O[C@]432)C1(C)C (some centres undefined) | / | / | -4.5% | / | / | /
Cc1ccc(Cn2cccc(C(=O)Nc3ccc(C)c(Cl)c3)c2=O)cc1 | / | -5.0% | 9.4% | / | / | /
CC[C@]12CCCN3CCC4(c5ccccc5NC4C(C(=O)O)C1)C32 (some centres undefined) | / | / | -15.1% | / | / | /
O[C@@H](Cc1ccncc1)C(Cl)(Cl)Cl | / | / | 5.1% | / | / | /
Cc1cc(/C=C2/C(=O)NC(=O)N(Cc3ccco3)C2=O)c(C)n1-c1ccccc1 | ? | 0.8% | -5.0% | -25.2% | / | /
O=C1/C(=C/c2ccco2)SC(=S)N1c1cccnc1 | 16.8µM* | -3.0% | -18.1% | ? | 4.26µM* | 7.57µM*
C=CCN1CCc2cccc3c2[C@H]1Cc1ccc(O)c(O)c1-3 | 37.7µM* | -38.6% | 10µM*! | ? | 6.01µM* | 6.01µM*
SMILES | PLK1 PBD block | BRCA1 expr act | VDR inhibitor | Tb PFK inh-1 | TbPFK ATP | Tb PFK inh-2
CO[C@@H](C)[C@](O)(C(=O)OCC1=CCN2CC[C@@H](O)[C@H]12)C(C)C | / | / | 3.2% | / | / | /
Cc1nn(Cc2ccc(Cl)c(Cl)c2)c(C)c1NC(=O)c1cc(CC(C)C)on1 | 6.7% | -80.1% | 11.7% | 30.1µM* | 10.7µM* | 12µM*
COC(=O)C1CCN(C(=O)c2cc(-c3ccco3)nc3ccccc23)CC1 | 29.9µM* | 1.1% | -11.7% | 2.69µM* | ? | -25.5%
O=C(O)C(Cc1cnc[nH]1)NS(=O)(=O)c1ccc(Br)cc1 (centres undefined) | -18.2% | 8.5% | 5.3% | -8.5% | / | /
O=C(Nc1ccc2c(c1)OCCO2)c1ccc(Cl)c([N+](=O)[O-])c1 | -17.4% | 55.7% | -12.4% | 26.9µM* | 12µM* | 26.9µM*
CCOc1ccc(C(C)=O)cc1N1C(=O)C2C3C=CC(O3)C2C1=O (centres undefined) | 26.7µM* | -7.5% | 22.4µM* | ? | -20.1% | ?
O=C1NC(=O)N(c2ccccc2)C(=O)/C1=C\c1ccc2c3c(cccc13)CC2 | / | / | / | 3.5% | / | /
Cc1cc(-c2nc3c4c5c(sc4[nH]c(=O)n3n2)CCC5)c(C)o1 | ? | -19.2% | -21.9% | ? | 15.7% | -9.3%
Cc1ccc([N+](=O)[O-])cc1NC(=O)Nc1ccc(S(N)(=O)=O)cc1 | -4.5% | -9.3% | 4.8% | 12µM* | 13.5µM* | 26.9µM*
CC1=C(C(=O)O)N2C(=O)C(NC(=O)Cc3ccccc3)C2SC1 (centres undefined) | -6.9% | 5.7% | 28.7% | 0.2% | / | /
O=[N+]([O-])c1ccc(N/N=C/c2ccc(O)c(O)c2O)c(S(=O)(=O)N2CCOCC2)c1 | 2.99µM* | -34.2% | ? | ? | ? | ?
NCCCP(=O)(O)O | / | / | 4.2% | / | / | /
CN1C(=O)C(=Cc2ccc(N3CCOCC3)c([N+](=O)[O-])c2)C(=O)N(C)C1=O | / | / | / | 0.2% | / | /
Cc1cc(OCC(=O)N2CCN(CCc3ccccn3)CC2)cc(C)c1Cl | / | / | 7.7% | / | / | /
O=[N+]([O-])c1ccc(F)c([N+](=O)[O-])c1 | / | / | -2.2% | / | / | /
Cc1ncc(CN2CCCC(C(=O)c3cccc(Cl)c3)C2)s1 (centres undefined) | -4.7% | -8.8% | -6.6% | 2.0% | / | /
COc1ccccc1/C=C/C(=O)NCC(=O)N/N=C/c1ccccc1[N+](=O)[O-] | -18.4% | -15.2% | -11.1% | ? | -32.2% | ?
CCOCCCn1c(N)c(C(=O)Nc2sc3c(c2C(=O)OC)CCCC3)c2nc3ccccc3nc21 | 0.5% | -0.2% | 12.2% | 9.8% | / | /
C[C@@H]1C[C@@H](O)[C@@]2(O)[C@]13CC(=O)OC[C@]2(C)[C@@](C)(O)C(=O)C3 | / | / | 4.5% | / | / | /

High-throughput results (PubChem)
